# According to PubChem BioAssay (NCATS):
# A number with no mark means an inactive call. Records with an inconclusive call do not appear. Where a call stands in place of a potency, no number is given. Active and inactive are the calls of the source. Calls follow the shape of the dose curve; as a rule, active = well fitted curve in the direction sought with a large enough effect; inconclusive = small, poorly fitted or top-dose-only effect, or another doubt; inactive = no such curve, though single readings can be large; an effect the other way counts as inactive or inconclusive. Where a SMILES comes first, the peptide text is derived from it. The star is where a group is joined. Hexanoyl = CCCCCC(=O)*
# What was measured:
# [1] = target: Glutathione peroxidase 1 (Homo sapiens) (UniProt P07203); assay: Primary qHTS Assay for Inhibitors of Recombinant Selenoprotein Glutathione Peroxidase 1 (GPX1) (AID 1845191); also: nearly all actives have a fitted effect of over 65% in size
# Chain of Glutathione peroxidase 1 (Homo sapiens) (P07203 whole entry, looked up): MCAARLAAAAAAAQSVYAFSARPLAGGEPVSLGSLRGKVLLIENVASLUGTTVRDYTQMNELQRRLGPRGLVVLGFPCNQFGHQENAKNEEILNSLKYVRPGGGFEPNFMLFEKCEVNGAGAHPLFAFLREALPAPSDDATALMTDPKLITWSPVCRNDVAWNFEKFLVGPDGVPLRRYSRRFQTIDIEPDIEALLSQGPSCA
# Method in brief: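 GR-coupled readout: NADPH consumption tracked by fluorescence, ex 340/em 450 nm, at t=0 and after 15 min at RT. Final mix 10 nM GPX1, 1 mM GSH, 0.5 mM CHP, 0.5 mM NADPH, 100 nM GR, 0.01% BSA, following 30 min enzyme–compound preincubation.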
# [2] = target: Phospholipid hydroperoxide glutathione peroxidase GPX4 (Homo sapiens) (UniProt P36969); assay: Primary qHTS Assay for Inhibitors of Recombinant Selenoprotein Glutathione Peroxidase 4 (GPX4) (AID 1845192); also: nearly all actives have a fitted effect of over 65% in size; as to activity change, negative = inhibition: series mostly up to about 50 µM
# Chain of Phospholipid hydroperoxide glutathione peroxidase GPX4 (Homo sapiens) (P36969 whole entry, looked up): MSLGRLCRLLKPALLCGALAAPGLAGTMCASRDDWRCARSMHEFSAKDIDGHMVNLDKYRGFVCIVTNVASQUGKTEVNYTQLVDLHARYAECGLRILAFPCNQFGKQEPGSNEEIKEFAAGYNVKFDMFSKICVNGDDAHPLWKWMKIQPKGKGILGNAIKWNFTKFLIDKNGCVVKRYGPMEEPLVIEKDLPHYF
# Method in brief: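 Steps: GPX4 plus compound, 30 min RT; add GR/GSH/NADPH master mix; start with cumene hydroperoxide; read 340/450 nm fluorescence at 0 and 15 min. Finals were 200 nM GPX4, 1 mM GSH, 0.5 mM CHP, 0.5 mM NADPH, 100 nM GR.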
# [3] = target: Luciferin 4-monooxygenase (Photinus pyralis) (UniProt P08659); assay: Primary firefly luciferase (FLuc) qHTS assay for identification of artifact compounds. (AID 1845220); also: nearly all actives have a fitted effect of over 60% in size; as to activity change, negative = inhibition: series mostly up to about 54 µM
# Method in brief: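 D-luciferin and ATP (10 uM each, final) in Tris acetate buffer pH 7.6 were incubated with compounds for 15 min at room temperature. The reaction was started with 10 nM Photinus pyralis luciferase and luminescence read after 5 min. Percent inhibition was fitted to a 4-parameter Hill equation.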
# [4] = Primary fluorescence-based thiol-reactive (MSTI) qHTS assay for identification of artifact compounds. (AID 1845221); also: nearly all actives have a fitted effect of over 65% in size; also: potency is read from the fitted curve at half-maximal effect;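 as to activity change, negative = thiol reactive: series mostly up to about 54 µM; thiol-reactive compounds lower the probe fluorescence signal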
# Method in brief: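 In PBS pH 7.4 with 2% DMSO, each compound met 4 uM MSTI for one hour at ambient temperature, shielded from light, before fluorescence detection.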
# [5] = system: Nanoluciferase (engineered Oplophorus gracilirostris luciferase); assay: Primary Nanoluciferase (NLuc) qHTS assay for identification of artifact compounds. (AID 1845222); also: series mostly up to about 54 µM
# Method in brief: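 Diluted conditioned medium from NLuc-expressing S16 cells treated with compounds for 15 min at room temperature, then Nano-Glo substrate added; luminescence read after 5 min. Percent inhibition versus no-enzyme and DMSO controls fitted to 4-parameter Hill equation.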
# [6] = Primary redox qHTS assay for identification of artifact compounds. (AID 1845223)
# Method in brief: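 Redox-cycling detection via DTT (250 uM final) oxidation coupled to Amplex Red (25 uM)/HRP (250 mU/mL) in HBSS. 15 min preincubation plus 30 min after DTT, room temperature. Ex/Em 525/598 nm; 4-parameter Hill fit against DMSO and 10 uM DA3003.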
SMILES,Potency [1],Potency [2],Potency [3],Potency [4],Potency [5],Potency [6],outcome [3],"activity change, negative = thiol reactive [4]","activity, negative = inhibition [5]",redox activity (% of DA3003) [6],"activity change, negative = inhibition [3]"
CCCCCC(=O)N1CCC[C@H]1C(=O)N[C@@H](Cc1ccc(O)cc1)C(=O)OC (Hexanoyl-Pro-Tyr-OMe),inactive,inactive,inactive,inactive,inactive,inactive,–,–,–,–,–
C[C@@H]1O[C@@H](O[C@H]2[C@H](OC(=O)[C@]34CCC(C)(C)C[C@H]3C3=CCC5[C@@]6(C)C[C@@H](O)[C@@H](O)[C@@](C)(CO)C6[C@H](O)C[C@@]5(C)[C@]3(C)CC4)OC[C@H](O)[C@@H]2O)[C@H](O)[C@H](O)[C@H]1O[C@@H]1OC[C@@H](O)[C@H](O[C@H]2O[C@H](C)[C@@H](O)[C@H](O)[C@@H]2O)[C@H]1O (some centres not stated),inactive,inactive,–,–,–,–,inactive [at 11.6 µM],381% [at 11.5 µM],4.47% [at 11.6 µM],18.5% [at 11.5 µM],–
CC(=O)[C@@H]1C[C@H](C(C)(C)O[C@@H]2O[C@H](CO)[C@@H](O)[C@H](O)[C@H]2O)CC[C@@]2(CO)OC(=O)C[C@@H]12,inactive,inactive,inactive,inactive,inactive,inactive,–,–,–,–,–
CC1OC(O[C@H]2CC[C@@]3(C)C(CC[C@]4(C)C3CC=C3C5CC(C)(C)CC[C@]5(C(=O)OC5OC(CO)C(OC6OCC(OC7OCC(O)C(O)C7O)C(O)C6O)C(O)C5O)CC[C@]34C)C2(C)C)C(O)C(O)C1OC1OC(CO)C(O)C(OC2OC(CO)C(O)C(O)C2O)C1O (some centres not stated),inactive,inactive,–,–,–,–,inactive [at 11.6 µM],250% [at 11.5 µM],0.21% [at 11.6 µM],2.88% [at 11.5 µM],–
Cn1cc(CCn2cnc(-c3cnn(C)c3)c2-c2ccc(C#N)cc2)cn1,inactive,inactive,inactive,inactive,inactive,inactive,–,–,–,–,–
O=C(O)CC1CCC(c2ccc(-c3ccc(Nc4ccc(C(F)(F)F)nc4)cn3)cc2)CC1 (configuration not stated),inactive,inactive,inactive,inactive,inactive,inactive,–,–,–,–,–
COc1cc(C2Oc3c(OC)cc(CCCO)cc3C2CO)ccc1O (configuration not stated),inactive,inactive,inactive,13.1 µM (active),inactive,inactive,–,–,–,–,–
CC1(C)C(=O)N2c3ccccc3C(O)(CC(C(=O)O)n3cnc4ccccc4c3=O)C2N1O (configuration not stated),inactive,inactive,inactive,inactive,inactive,inactive,–,–,–,–,–
CC1=CC(=O)C2C(C)(C)CCC[C@]2(C)[C@H]1CC[C@H](C)CC(=O)O (some centres not stated),inactive,inactive,inactive,inactive,inactive,inactive,–,–,–,–,–
C=C1C2CCC3C(CCC4[C@@]3(C)CCC[C@@]4(C)C(=O)O)(C2)[C@@H]1OC(=O)/C(C)=C\C (some centres not stated),inactive,inactive,inactive,inactive,inactive,inactive,–,–,–,–,–
COc1cc(/C=C/C(=O)O[C@@H]2C[C@@](O)(C(=O)O)C[C@@H](O)[C@@H]2O)ccc1O,inactive,inactive,inactive,6.56 µM (active),inactive,inactive,–,–,–,–,–
Nc1ncnc2c1c(COc1cccc(Cl)c1)nn2C1CCOCC1,inactive,inactive,inactive,inactive,inactive,inactive,–,–,–,–,–
CC1(C)CC[C@]2(C(=O)O[C@@H]3O[C@H](CO)[C@@H](O)[C@H](O)[C@H]3O)CC[C@]3(C)C(=CCC4[C@@]5(C)C[C@@H](O)[C@H](O)[C@@](C)(CO)C5[C@H](O)C[C@]43C)C2C1 (some centres not stated),inactive,inactive,inactive,inactive,inactive,inactive,–,–,–,–,–
CC1=CCC[C@@H]2[C@](CCc3ccoc3)(C(=O)O)[C@H](C)CC[C@@]12C,inactive,inactive,inactive,inactive,inactive,inactive,–,–,–,–,–
O=C(/C=C/c1ccc(O)cc1)OC[C@@]1(O)C=C[C@@H]2C(C(=O)O)=CO[C@@H](O[C@@H]3O[C@H](CO)[C@@H](O)[C@H](O)[C@H]3O)[C@@H]21,inactive,inactive,inactive,5.19 µM (active),inactive,inactive,–,–,–,–,–
C=C1CCC2[C@@](C)(C(=O)O)CCC[C@@]2(C)[C@@H]1CCc1ccoc1 (some centres not stated),inactive,inactive,inactive,inactive,inactive,inactive,–,–,–,–,–
C/C(=C/CO)CC[C@H]1[C@]2(C)C[C@H](O)CC(C)(C)[C@H]2CC[C@]1(C)O,inactive,inactive,inactive,inactive,inactive,inactive,–,–,–,–,–
O=C(OCc1ccccc1O[C@@H]1O[C@H](CO)[C@@H](O)[C@H](O)[C@H]1O)C1(O)C=CCCC1O (some centres not stated),inactive,inactive,inactive,5.82 µM (active),inactive,inactive,–,–,–,–,–
C=C1C(O)CC2C(C(=O)O)=COC(O[C@@H]3O[C@H](COC(=O)c4ccc(O)cc4)[C@@H](O)[C@H](O)[C@H]3O)C12 (some centres not stated),inactive,inactive,inactive,5.19 µM (active),inactive,inactive,–,–,–,–,–
CC1=C2C(=O)C=C(CO)C2C2OC(=O)C(CS(=O)(=O)O)C2C(OC(=O)Cc2ccc(O)cc2)C1 (configuration not stated),inactive,inactive,inactive,3.67 µM (active),inactive,inactive,–,–,–,–,–
CC1=C(CC/C(C)=C/C(=O)O)[C@@]2(C)CCCC(C)(C)C2CC1=O (some centres not stated),inactive,inactive,inactive,inactive,inactive,inactive,–,–,–,–,–

SMILES,Potency [1],Potency [2],Potency [3],Potency [4],Potency [5],Potency [6],outcome [3],"activity change, negative = thiol reactive [4]","activity, negative = inhibition [5]",redox activity (% of DA3003) [6],"activity change, negative = inhibition [3]"
C[C@]12CCC[C@](C)(C(=O)O)C1CCC13CC(CO)C(CCC12)C3 (some centres not stated),inactive,inactive,inactive,inactive,inactive,inactive,–,–,–,–,–
CC(O)C(=O)/C=C/C=C/C(=O)OC1C=C2COC(=O)C2(O)C2(C)CCCC(C)(C)C12 (configuration not stated),inactive,inactive,inactive,inactive,inactive,inactive,–,–,–,–,–
CC1CCC2(C)CCC3(C)C(=CCC4C5(C)CCC(O)C(C)(C(=O)O)C5CCC43C)C2C1C (configuration not stated),inactive,inactive,inactive,inactive,inactive,inactive,–,–,–,–,–
CC1=C[C@H]2[C@@H](CC1=O)[C@H](C)C[C@H](O)[C@H]2C(C)C,inactive,inactive,inactive,inactive,inactive,inactive,–,–,–,–,–
C=C1C(=O)OC2CC(COC(=O)C(C)C)=C(C(C)CCCOC(C)=O)[C@@H](OC(C)=O)C12 (some centres not stated),inactive,inactive,inactive,inactive,inactive,inactive,–,–,–,–,–
C/C=C1/[C@H](O[C@@H]2O[C@H](CO)[C@@H](O)[C@H](O)[C@H]2O)OC=C2C(=O)O[C@@H]3C[C@@H](C(C)CO)[C@H](COC(=O)C[C@H]21)[C@H]3C (some centres not stated),inactive,inactive,inactive,inactive,inactive,inactive,–,–,–,–,–
Cc1ccc(-c2c(-c3nn(C)c4ncnc(N5CCC(N6CCCCC6)C5)c34)cnn2C)cc1 (configuration not stated),inactive,inactive,inactive,inactive,inactive,inactive,–,–,–,–,–
CC1C2=CC(=O)OC2(O)CC2C1C(OC(=O)c1ccccc1)C(OC(=O)c1ccccc1)C1(O)C2(C)CCC(O)C1(C)C(=O)O (configuration not stated),inactive,inactive,inactive,inactive,inactive,inactive,–,–,–,–,–
CC(=O)N[C@H]1[C@H](O[C@H]2CC[C@]3(C)C4CC=C5[C@@H]6CC(C)(C)CC[C@]6(C(=O)O)[C@H](O)C[C@@]5(C)[C@]4(C)CC[C@H]3C2(C)C)O[C@H](CO)[C@@H](O)[C@@H]1O (some centres not stated),inactive,inactive,inactive,inactive,inactive,inactive,–,–,–,–,–
C[C@H]1CC[C@@]2(OC1)O[C@H]1CC3C4CC[C@H]5C[C@@H](O)CC[C@]5(C)C4CC(=O)[C@]3(C)[C@H]1[C@@H]2C (some centres not stated),inactive,inactive,inactive,inactive,inactive,inactive,–,–,–,–,–
C=C(C)C1Cc2c(ccc3c2OCC(c2ccc(O)cc2O)C3)O1 (configuration not stated),inactive,inactive,inactive,inactive,inactive,inactive,–,–,–,–,–
O=C(CCCCC1CCCCC1)N1CCC(c2cnc[nH]2)CC1,inactive,inactive,inactive,inactive,inactive,inactive,–,–,–,–,–
COC(=O)C1=CO[C@@H](O[C@@H]2O[C@H](CO[C@@H]3O[C@H](CO)[C@@H](O)[C@H](O)[C@H]3O)[C@@H](O)[C@H](O)[C@H]2O)[C@@H]2C(CO)=CC[C@H]12,inactive,inactive,inactive,inactive,inactive,inactive,–,–,–,–,–
C=C1CCC2[C@](C)(CO)CCC[C@@]2(C)[C@@H]1CCC1=CCOC1=O (some centres not stated),inactive,inactive,inactive,inactive,inactive,inactive,–,–,–,–,–
COC(=O)C1=COC(OC2OC(CO)C(O)C(O)C2O)C2C(COC(=O)/C=C/c3ccc(O)cc3)C(O)C(O)C12 (configuration not stated),inactive,inactive,inactive,5.82 µM (active),inactive,inactive,–,–,–,–,–
COc1ccc([C@H]2OC[C@H]3[C@@H]2CO[C@@H]3c2ccc(O[C@@H]3O[C@H](CO)C(O)[C@H](O)[C@H]3O)c(OC)c2)cc1OC (some centres not stated),inactive,inactive,inactive,inactive,inactive,inactive,–,–,–,–,–
CC(/C=C/C=C(\C)C(=O)O[C@@H]1O[C@H](CO[C@@H]2O[C@H](CO)[C@@H](O)[C@H](O)[C@H]2O)[C@@H](O)[C@H](O)[C@H]1O)=C\C=C\C=C(C)\C=C\C=C(/C)C(=O)O[C@@H]1C[C@](O)(C(=O)O)C[C@@H](O)[C@H]1OC(=O)/C=C/c1ccc(O)c(O)c1,inactive,inactive,–,0.45 µM (active),–,–,–,–,-29.7% [at 11.6 µM],-7.98% [at 11.5 µM],-0.112% [at 11.6 µM]
Cc1ccc(C)c(S(=O)(=O)n2cnc3ccccc32)c1,inactive,inactive,inactive,inactive,inactive,inactive,–,–,–,–,–
O=C(OCC1OC(Oc2ccc(O)cc2COC(=O)C2(O)C(O)CCC(=O)C2OC(=O)C2C=CCC2)C(OC(=O)C2C=CCC2)C(O)C1O)C1C=CCC1 (configuration not stated),inactive,inactive,inactive,inactive,inactive,inactive,–,–,–,–,–
C/C=C(\C)C(=O)OC[C@H]1O[C@H](O[C@H]2O[C@H](CO)[C@@H](O)[C@H](O)[C@H]2O[C@@H]2O[C@H](CO)[C@@H](O)[C@H](O)[C@H]2O)[C@H](O[C@@H]2O[C@H](CO)[C@@H](O)[C@H](O)[C@H]2O)[C@@H](O)[C@@H]1O,inactive,inactive,inactive,inactive,inactive,inactive,–,–,–,–,–
C=C1CCC2[C@](C)(CCC[C@]2(C)C(=O)O)[C@H]1CC/C(C)=C/C(=O)OC (some centres not stated),inactive,inactive,inactive,inactive,inactive,inactive,–,–,–,–,–
